Experimental data reported in PubChem BioAssay (NCATS).
“And” between values parts separate entries of the source, which are not always exact repeats. Equal entries are not always repeated. Results filed as inconclusive are left out. The source made the active and inactive calls. Unless noted, calls come from the whole dose curve; as a rule, active = well fitted curve in the direction sought with a large enough effect; inconclusive = small, poorly fitted or top-dose-only effect, or another doubt; inactive = no such curve, though single readings can be large; an effect the other way counts as inactive or inconclusive.

Legend:
[1] = biological target: Peroxisome proliferator-activated receptor gamma (Homo sapiens) (UniProt P37231); experiment: qHTS assay for small molecule antagonists of peroxisome proliferator-activated receptor gamma signaling (AID 588537; active = well fitted inhibition curve with a large enough effect in the signal ratio, with a control signal flat, not every such curve was filed as active; the % refers to the signal ratio;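 note: reporter cells co-stimulated with 50 nM rosiglitazone agonist during compound treatment; % of control where 0% means no effect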)
Sequence of Peroxisome proliferator-activated receptor gamma (Homo sapiens) (P37231 whole entry, looked up): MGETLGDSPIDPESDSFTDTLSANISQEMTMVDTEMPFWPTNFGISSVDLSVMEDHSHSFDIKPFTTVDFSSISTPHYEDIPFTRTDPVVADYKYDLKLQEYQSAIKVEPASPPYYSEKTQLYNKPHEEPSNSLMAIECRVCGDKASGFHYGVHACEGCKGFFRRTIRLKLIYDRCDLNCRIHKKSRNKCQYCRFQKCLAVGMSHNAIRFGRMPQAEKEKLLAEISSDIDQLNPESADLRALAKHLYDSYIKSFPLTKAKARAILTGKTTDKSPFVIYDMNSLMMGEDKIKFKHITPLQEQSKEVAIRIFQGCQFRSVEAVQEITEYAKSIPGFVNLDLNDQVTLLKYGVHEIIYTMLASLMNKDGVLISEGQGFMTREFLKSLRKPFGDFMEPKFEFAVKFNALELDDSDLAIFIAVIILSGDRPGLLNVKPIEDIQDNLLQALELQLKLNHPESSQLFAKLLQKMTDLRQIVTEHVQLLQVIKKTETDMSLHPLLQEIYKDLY
Method in brief: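 Step one: plate 3000 HEK293 UAS-bla cells per well in medium with 1% stripped serum and hold 6-6.5 h at 37 C. Step two: add compound and 50 nM agonist for 16 h. Step three: CCF4 loading, fluorescence read.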

[2] = qHTS assay for small molecule agonists of retinoid X receptor alpha signaling (AID 588544; calls by dose curve;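 for activation: 0% = DMSO basal wells and 100% = reference agonist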); details: HEK293T RXRa-UAS-bla, beta-lactamase reporter, 18 h; 530 nm emission
[3] = biological target: Retinoic acid receptor RXR-alpha (Homo sapiens) (UniProt P19793); experiment: as above
Sequence of Retinoic acid receptor RXR-alpha (Homo sapiens) (P19793 whole entry, looked up): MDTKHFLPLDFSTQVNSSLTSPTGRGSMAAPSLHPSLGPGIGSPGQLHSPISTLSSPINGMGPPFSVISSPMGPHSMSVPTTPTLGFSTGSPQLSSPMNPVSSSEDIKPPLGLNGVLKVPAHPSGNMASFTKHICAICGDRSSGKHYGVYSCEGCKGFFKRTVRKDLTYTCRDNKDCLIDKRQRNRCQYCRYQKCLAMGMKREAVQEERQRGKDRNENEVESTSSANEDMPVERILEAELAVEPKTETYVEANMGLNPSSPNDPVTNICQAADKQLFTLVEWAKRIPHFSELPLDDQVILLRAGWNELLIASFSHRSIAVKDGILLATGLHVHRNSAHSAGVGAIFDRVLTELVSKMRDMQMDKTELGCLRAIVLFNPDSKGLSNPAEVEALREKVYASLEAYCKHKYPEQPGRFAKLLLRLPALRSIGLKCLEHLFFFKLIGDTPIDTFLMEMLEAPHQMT

[4] = biological target: Thyroid hormone receptor beta (Homo sapiens) (UniProt P10828); experiment: qHTS assay for small molecule agonists of thyroid hormone receptor beta signaling (AID 588545; calls by dose curve)
Sequence of Thyroid hormone receptor beta (Homo sapiens) (P10828 whole entry, looked up): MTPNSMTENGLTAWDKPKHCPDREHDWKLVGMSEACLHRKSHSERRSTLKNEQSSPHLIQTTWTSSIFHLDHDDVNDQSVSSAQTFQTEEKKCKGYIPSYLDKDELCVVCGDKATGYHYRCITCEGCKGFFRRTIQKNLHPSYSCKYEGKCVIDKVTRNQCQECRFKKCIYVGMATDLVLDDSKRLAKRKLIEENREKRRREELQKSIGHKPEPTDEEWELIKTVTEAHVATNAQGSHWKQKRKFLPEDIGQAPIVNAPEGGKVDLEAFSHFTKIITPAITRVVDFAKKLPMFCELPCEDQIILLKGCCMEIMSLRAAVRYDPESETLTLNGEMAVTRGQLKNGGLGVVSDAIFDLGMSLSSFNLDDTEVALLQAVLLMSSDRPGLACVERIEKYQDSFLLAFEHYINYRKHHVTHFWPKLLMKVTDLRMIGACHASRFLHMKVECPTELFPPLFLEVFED
Method in brief: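 Cells (2500/well) were seeded, incubated 4 hrs at 37 C, dosed with a compound series, incubated 18 hrs, loaded with CCF4 dye for 2 hrs at RT, then read for fluorescence. Data were scaled between DMSO (0%) and 10 nM T3 (100%).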

[5] = qHTS assay for small molecule antagonists of retinoid X receptor alpha signaling (AID 588546; active = well fitted inhibition curve with a large enough effect in the signal ratio, with a control signal flat, not every such curve was filed as active; the % refers to the signal ratio;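 note: cells stimulated with 9-cis-retinoic acid as agonist; % is set by controls: 0 for no effect and ±100 for the full control effect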); details: HEK293T RXRa-UAS-bla, beta-lactamase ratio, antagonist mode; measured here: W530 green channel, cytotoxicity proxy
Method in brief: (§1)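 Beta-lactamase reporter inhibition, read as CCF4 fluorescence ratio (ex 405, em 460/530 nm) after 2 h at RT. HEK293T UAS-bla cells, 2500/well, were stimulated with 9-cis-RA at 500 or 100 nM final alongside test compound for 18 h at 37 C.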

[6] = biological target: Retinoic acid receptor RXR-alpha (Homo sapiens) (UniProt P19793); experiment: as above; details: HEK293T RXRa-UAS-bla, beta-lactamase ratio, antagonist mode
Method in brief: as §1

[7] = biological target: Thyroid hormone receptor beta (Homo sapiens) (UniProt P10828); experiment: qHTS assay for small molecule antagonists of thyroid hormone receptor beta signaling (AID 588547; active = well fitted inhibition curve with a large enough effect in the signal ratio, with a control signal flat, not every such curve was filed as active; the % refers to the signal ratio;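 note: cells stimulated with 0.4 nM T3 agonist during compound exposure; series mostly up to about 77 µM; % is set by controls: 0 for no effect and ±100 for the full control effect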); details: TR-UAS-bla HEK293, beta-lactamase ratio, antagonist mode, 18 h
Method in brief: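 TR-UAS-bla GripTite HEK293 cells in 2% charcoal/dextran FBS medium; compounds 0.59 nM to 92 uM with T3 at 0.4nM final, 18 h at 37 C. Beta-lactamase read by CCF4 fluorescence (460/530 nm); Hill fits gave IC50 and efficacy.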

[8] = biological target: Voltage-gated inwardly rectifying potassium channel KCNH2 (Homo sapiens) (UniProt Q12809); experiment: qHTS Assay for Small Molecule Inhibitors of the Human hERG Channel Activity (AID 588834);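 note: top concentration of the series differs between compounds; % is set by controls: 0 for no effect and ±100 for the full control effect; lower thallium flux fluorescence means stronger hERG block; nearly all actives have a fitted effect of over 50% in size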
Sequence of Voltage-gated inwardly rectifying potassium channel KCNH2 (Homo sapiens) (Q12809 whole entry, looked up): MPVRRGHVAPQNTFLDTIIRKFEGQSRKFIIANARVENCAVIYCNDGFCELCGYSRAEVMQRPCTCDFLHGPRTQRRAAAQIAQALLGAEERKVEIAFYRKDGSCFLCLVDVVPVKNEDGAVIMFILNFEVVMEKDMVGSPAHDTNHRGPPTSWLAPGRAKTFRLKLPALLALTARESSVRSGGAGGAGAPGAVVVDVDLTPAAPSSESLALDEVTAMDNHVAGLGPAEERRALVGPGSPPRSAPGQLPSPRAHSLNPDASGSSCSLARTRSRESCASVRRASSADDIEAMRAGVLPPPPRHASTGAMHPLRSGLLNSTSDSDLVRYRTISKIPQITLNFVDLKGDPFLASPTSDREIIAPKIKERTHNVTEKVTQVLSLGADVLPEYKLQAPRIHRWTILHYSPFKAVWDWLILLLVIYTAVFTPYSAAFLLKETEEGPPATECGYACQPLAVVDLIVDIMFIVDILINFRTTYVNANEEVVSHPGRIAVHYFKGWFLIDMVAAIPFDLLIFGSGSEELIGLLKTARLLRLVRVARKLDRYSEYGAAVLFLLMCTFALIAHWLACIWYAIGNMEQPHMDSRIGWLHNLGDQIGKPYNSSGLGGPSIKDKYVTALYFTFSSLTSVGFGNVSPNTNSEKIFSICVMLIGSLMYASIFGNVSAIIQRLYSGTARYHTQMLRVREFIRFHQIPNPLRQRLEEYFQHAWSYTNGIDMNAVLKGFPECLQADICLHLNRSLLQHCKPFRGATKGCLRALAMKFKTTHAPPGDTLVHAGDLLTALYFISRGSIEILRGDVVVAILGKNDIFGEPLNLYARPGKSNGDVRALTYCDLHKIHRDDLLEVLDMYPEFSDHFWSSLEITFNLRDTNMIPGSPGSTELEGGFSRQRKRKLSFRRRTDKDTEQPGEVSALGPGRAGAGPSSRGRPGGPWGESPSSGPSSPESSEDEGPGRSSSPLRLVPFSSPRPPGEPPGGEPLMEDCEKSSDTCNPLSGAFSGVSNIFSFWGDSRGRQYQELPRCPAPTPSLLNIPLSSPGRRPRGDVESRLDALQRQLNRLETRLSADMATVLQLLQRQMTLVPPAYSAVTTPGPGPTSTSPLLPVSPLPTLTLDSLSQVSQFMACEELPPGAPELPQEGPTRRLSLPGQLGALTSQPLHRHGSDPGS
Method in brief: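 hERG-BacMam U2OS, 2000 cells/well; 0.7X FluxOR loading 1 hr RT dark; cpd ~10 min 37 °C; stim buffer; FDSS fluorescence 2 min @ 1 s; AC50 Hill fit.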

[9] = qHTS assay for small molecule agonists of the antioxidant response element (ARE) signaling pathway (AID 651741; active = well fitted activation curve with a large enough effect in the signal ratio; the % refers to the signal ratio; note: % of control where 0% means no effect)
Method in brief: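 HepG2 ARE-bla cells plated at 2,000 cells/well and incubated 5 h at 37 C/5% CO2 received 23 nL compound in DMSO. After 16 h at 37 C, LiveBLAzer B/G FRET substrate was applied for 2 h at room temperature and fluorescence read.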

[10] = qHTS assay for small molecule activators of the p53 signaling pathway (AID 651743; active = well fitted activation curve with a large enough effect in the signal ratio, not every such curve was filed as active; the % refers to the signal ratio; note: series mostly up to about 92 µM; % of control where 0% means no effect); details: HCT-116 p53RE-bla, beta-lactamase FRET ratio, 16 h; activation: stronger effect = higher value
Method in brief: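 HCT-116 p53RE-bla, 4,000 cells/well; 5 h settle; cpd/DMSO 16 h, 37 C; LiveBLAzer B/G 2 h RT; fluorescence intensity.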

[11] = qHTS assay for small molecule disruptors of the mitochondrial membrane potential - 1 hr assay (AID 651754; calls by dose curve; note: % is set by controls: 0 for no effect and ±100 for the full control effect; nearly all actives have a fitted effect of over 35% in size)
Method in brief: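 HepG2 cells, attached overnight at 37C, were exposed to compound or DMSO vehicle for 1 hr at 37C, 5% CO2, then stained with Mito-MPS dye for 30 min. Red aggregate versus green monomer fluorescence reports membrane potential.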

[12] = qHTS assay for small molecule disruptors of the mitochondrial membrane potential - 5 hr assay (AID 651755; calls by dose curve; note: % is set by controls: 0 for no effect and ±100 for the full control effect; nearly all actives have a fitted effect of over 40% in size)
Method in brief: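 HepG2 cells (2,000/well), attached overnight, exposed to compound 5 hr at 37C, then Mito-MPS dye 30 min. Fluorescence read for monomers (490/535 nm) and aggregates (540/590 nm).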

[13] = qHTS assay for environmental chemicals that activate the Aryl hydrocarbon Receptor (AhR) signaling pathway (AID 651777); details: 1A2-DRE human hepatoma cells, luciferase, 24 h; activation: stronger effect = higher value; note: % of control where 0% means no effect; nearly all actives have a fitted effect of over 15% in size
Method in brief: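 Stable CYP1A2 promoter/DRE-luciferase human hepatoma line treated 24 hr; One-Glo luminescence, 30 min RT.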

[14] = biological target: Peroxisome proliferator-activated receptor alpha (Homo sapiens) (UniProt Q07869); experiment: qHTS assay for small molecule agonists of the peroxisome proliferator-activated receptor alpha (PPARalpha) signaling pathway (AID 651778); details: PathHunter PPARalpha complementation, chemiluminescence, 6 h; stronger effect = higher value; note: % of control where 0% means no effect
Sequence of Peroxisome proliferator-activated receptor alpha (Homo sapiens) (Q07869 whole entry, looked up, the tested form may be a part): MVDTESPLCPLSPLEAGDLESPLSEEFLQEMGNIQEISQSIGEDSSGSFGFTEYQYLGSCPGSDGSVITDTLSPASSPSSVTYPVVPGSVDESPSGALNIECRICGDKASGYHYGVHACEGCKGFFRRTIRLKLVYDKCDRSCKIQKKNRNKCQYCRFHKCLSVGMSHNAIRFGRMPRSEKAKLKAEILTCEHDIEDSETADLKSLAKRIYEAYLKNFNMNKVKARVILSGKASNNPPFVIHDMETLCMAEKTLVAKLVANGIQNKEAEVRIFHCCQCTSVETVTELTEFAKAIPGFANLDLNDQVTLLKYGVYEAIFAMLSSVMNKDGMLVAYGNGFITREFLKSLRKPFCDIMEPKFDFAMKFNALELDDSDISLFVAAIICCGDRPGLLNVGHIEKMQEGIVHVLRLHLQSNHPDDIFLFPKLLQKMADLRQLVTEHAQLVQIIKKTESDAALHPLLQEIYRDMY
Method in brief: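 Enzyme-fragment complementation assay in which ligand-bound PPARalpha translocates and forms an active enzyme that generates chemiluminescence. Cells were plated overnight, exposed to compound for 6 hr at 37 C, and then given detection reagent for 60 min at room temperature.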

[15] = biological target: Nuclear receptor ROR-gamma (Homo sapiens) (UniProt P51449); experiment: qHTS assay for small molecule antagonists of the retinoid-related orphan receptor gamma (ROR-gamma) signaling pathway (AID 651802); note: series mostly up to about 92 µM; % is set by controls: 0 for no effect and ±100 for the full control effect; nearly all actives have a fitted effect of over 60% in size
Sequence of Nuclear receptor ROR-gamma (Homo sapiens) (P51449 whole entry, looked up): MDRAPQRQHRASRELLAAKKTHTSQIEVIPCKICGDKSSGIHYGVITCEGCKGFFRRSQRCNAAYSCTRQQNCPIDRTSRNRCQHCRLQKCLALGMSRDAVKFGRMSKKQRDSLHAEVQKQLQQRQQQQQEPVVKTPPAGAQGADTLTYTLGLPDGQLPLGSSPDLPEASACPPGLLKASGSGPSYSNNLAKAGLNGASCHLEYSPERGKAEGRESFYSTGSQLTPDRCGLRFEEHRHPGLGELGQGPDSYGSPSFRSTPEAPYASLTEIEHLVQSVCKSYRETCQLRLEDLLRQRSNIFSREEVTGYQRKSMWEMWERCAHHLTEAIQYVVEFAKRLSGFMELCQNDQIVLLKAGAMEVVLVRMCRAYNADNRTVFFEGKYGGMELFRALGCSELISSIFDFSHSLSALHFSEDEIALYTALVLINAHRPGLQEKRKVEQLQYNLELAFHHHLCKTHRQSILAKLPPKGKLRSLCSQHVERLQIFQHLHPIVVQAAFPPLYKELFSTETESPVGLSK
Method in brief: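 CHO cells carrying TET-inducible ROR-gamma and an ROR response element–luciferase reporter were exposed to compound, then induced with doxycycline. After 16hr at 37C, luminescence was read; lower signal indicates antagonism.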

[16] = qHTS assay for small molecule agonists of the antioxidant response element (ARE) signaling pathway measured by Nrf2-dependant transcriptional activity (AID 720636; active = well fitted curve in the direction sought with a large enough effect in the repeat runs; an effect the other way counts as inactive or inconclusive;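 note: HepG2 cells with an ARE-driven luciferase reporter; % of control where 0% means no effect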)
Method in brief: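 Reporter gene assay, HepG2 ARE-luc: 16 hr compound, 37 C, 5% CO2; read-out luciferase luminescence.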

[17] = qHTS assay for small molecule agonists of the antioxidant response element (ARE) signaling pathway measured by Nrf2-dependant transcriptional activity - cell viability counter screen (AID 720653; active = well fitted curve in the direction sought with a large enough effect in the repeat runs; an effect the other way counts as inactive or inconclusive; note: % is set by controls: 0 for no effect and ±100 for the full control effect); details: ARE-bla HepG2 viability, CellTiter-Glo ATP luminescence, 16 h; stronger effect = lower value
Method in brief: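 ARE-bla HepG2 cells treated with compounds for 16 h at 37C; this counter screen measures viability as intracellular ATP by CellTiter-Glo luminescence after 30 min at room temperature.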

[18] = qHTS assay for cell viability of HEK293 cells (AID 743288); details: ATP luminescence (CellTiter-Glo), 18 h; max response: stronger effect = lower value; note: % is set by controls: 0 for no effect and ±100 for the full control effect; nearly all actives have a fitted effect of over 50% in size
Method in brief: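 HEK293 parental, 2,000 cells/well; ≥5 h pre-incubation 37 C; pintool compound addition; 18 h, 37 C; CellTiter-Glo 30 min RT; luminescence read.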

[19] = qHTS assay for cell viability of the p53RE-bla HCT-116 cell line (AID 743292); note: % is set by controls: 0 for no effect and ±100 for the full control effect; nearly all actives have a fitted effect of over 55% in size
Method in brief: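 Readout: CellTiter-Glo luminescence after 30 min RT. Treatment: compounds in DMSO, 16 h, 37 C. Cells: CellSensor p53RE-bla HCT-116, 4,000/well, preincubated 5 h.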

[20] = biological target: Nuclear receptor subfamily 1 group I member 2 (Rattus norvegicus) (UniProt Q9R1A7); experiment: qHTS assay for small molecule activators of the rat pregnane X receptor (rPXR) signaling pathway (AID 651751; call rule not given here; note: 0% is about no effect); details: rPXR reporter cells, luciferase (One-Glo), 24 h
Sequence of Nuclear receptor subfamily 1 group I member 2 (Rattus norvegicus) (Q9R1A7 whole entry, looked up): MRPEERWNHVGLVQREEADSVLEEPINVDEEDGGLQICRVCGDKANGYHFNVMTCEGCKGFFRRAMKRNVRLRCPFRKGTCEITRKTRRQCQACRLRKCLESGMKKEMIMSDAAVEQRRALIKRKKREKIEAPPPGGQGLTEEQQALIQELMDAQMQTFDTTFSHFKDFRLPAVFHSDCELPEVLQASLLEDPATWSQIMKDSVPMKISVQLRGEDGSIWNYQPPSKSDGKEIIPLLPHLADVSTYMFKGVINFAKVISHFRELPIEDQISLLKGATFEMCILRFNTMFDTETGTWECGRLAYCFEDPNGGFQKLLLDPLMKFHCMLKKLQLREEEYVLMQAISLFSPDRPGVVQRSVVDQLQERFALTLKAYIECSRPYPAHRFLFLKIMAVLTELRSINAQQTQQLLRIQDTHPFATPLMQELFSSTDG

[21] = qHTS assay for small molecule activators of the human pregnane X receptor (PXR) signaling pathway (AID 720659; call rule not given here; note: 0% is about no effect)

COc1ccc(C=O)cc1OC
17.8% and -5.1%: max response [2]
-5.56% and -4.77%: max response [5]
inactive: Potency [1] | Potency [3] | outcome [4] | max response [6] -9.7% and -21.1% | activity change % (negative = inhibition) [7] 2.18% and 12.7% | Potency [8] | Potency [9] | activation [10] -1.53% and 0.661% | Potency [11] | Potency [12] | activation [13] 0.671% and 1.28% | max response [14] 0.927% and -2.24% | Potency [15] | outcome [16] | max response [17] -2.79% and -2.46% | max response [18] -6.04% and -11.4% | Potency [19] | max response [20] -2.56% and 1.92% | outcome [21]
